# Laboratory results taken from PubChem BioAssay.
# The source made the active and inactive calls.
# Tests used:
# [1] = test system: Wnt5a (protein binding on small-molecule microarray); test: Wnt5a binders on small-molecule microarray, primary screen, biophysical, 635/667 nm fluorescence (AID 1142); conditions: 635 nm fluorescence, higher = more signal;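 further: fluorescence read at 667 nm with signal to noise per printed feature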
# [2] = cell viability in Huh7 cells, primary screen, cytotoxicity control for HCV replication inhibitor project, CellTiter-Glo luminescence, basal, 48 h (AID 1143); conditions: Huh7 HCV replicon, higher = more signal, called active from +8 up or from −8 down;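 further: Huh7 hepatoma cells carrying a hepatitis C replication reporter with no stimulus; test concentration not given here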
# [3] = CREB reporter modulators without forskolin, primary screen, cell-based, PC12, CRE-LacZ reporter, unstimulated (AID 1145); conditions: no forskolin, luminescence, 4.5 h, higher = more signal, called active from +8 up or from −8 down
# [4] = CREB reporter modulators under forskolin, primary screen, cell-based, PC12, CRE-LacZ reporter, forskolin-stimulated (AID 1146); conditions: luminescence, 4.5 h, higher = more signal, called active from +8 up or from −8 down;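 further: PC12 cells with 6xCRE LacZ reporter stimulated by forskolin 10 µM; beta-galactosidase reporter signal reflecting CREB driven transcription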
# [5] = biological target: Streptavidin (Streptomyces avidinii) (UniProt P22629); test: streptavidin binders on small-molecule microarray, primary screen, artefact control for SMM compound annotation, biophysical, 635/667 nm fluorescence (AID 1147); conditions: streptavidin binding, higher = more signal;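 further: signal reflects streptavidin binding to arrayed compounds as a control protein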
# Chain of Streptavidin (Streptomyces avidinii) (P22629 whole entry, looked up): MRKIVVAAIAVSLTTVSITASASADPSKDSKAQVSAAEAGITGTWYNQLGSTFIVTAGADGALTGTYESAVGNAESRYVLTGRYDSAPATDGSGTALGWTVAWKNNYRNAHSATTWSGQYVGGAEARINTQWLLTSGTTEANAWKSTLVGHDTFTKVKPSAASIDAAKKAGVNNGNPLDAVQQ
# [6] = small-molecule binders of probe aInhba, primary screen, biochemical, small-molecule microarray, 635/667 nm fluorescence (AID 1148); conditions: higher = more signal;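 further: score merges 667nm spot fluorescence with signal-to-noise for antibody binding to printed compounds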
# [7] = biological target: Torsin-1A (Homo sapiens) (UniProt O14656); test: torsin A binders from cell lysate, primary screen, small-molecule microarray, wild-type, 635/667 nm (AID 1149); conditions: COS7 hTOR1A-WT lysate, 635 nm fluorescence, higher = more signal
# Chain of Torsin-1A (Homo sapiens) (O14656 whole entry, looked up): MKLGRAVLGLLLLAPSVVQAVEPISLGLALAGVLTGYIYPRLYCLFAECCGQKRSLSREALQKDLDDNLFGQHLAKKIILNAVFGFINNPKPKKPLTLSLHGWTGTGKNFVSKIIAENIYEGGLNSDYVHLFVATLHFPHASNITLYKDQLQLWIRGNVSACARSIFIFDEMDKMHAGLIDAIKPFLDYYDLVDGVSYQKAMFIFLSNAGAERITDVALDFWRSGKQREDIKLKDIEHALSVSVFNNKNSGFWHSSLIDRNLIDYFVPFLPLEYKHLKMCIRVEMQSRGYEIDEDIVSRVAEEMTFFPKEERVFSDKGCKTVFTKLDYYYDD
# [8] = biological target: Torsin-1A (Homo sapiens) (UniProt O14656); test: small-molecule binders of mutant TOR1A in lysate, primary screen, cell lysate, small-molecule microarray, COS7 lysate, 635/667 nm fluorescence (AID 1150); conditions: COS7 hTOR1A mutant lysate, 635 nm fluorescence, higher = more signal;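 further: score pools 667 nm emission and signal to noise measuring lysate protein binding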
# [9] = test system: Sonic hedgehog protein (Shh); test: small-molecule binders of Shh protein, primary screen, biochemical, small-molecule microarray, 635/667 nm fluorescence (AID 1151); conditions: small-molecule microarray binding, 635 nm fluorescence; higher = more signal;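 further: Shh protein binding to compounds spotted on small-molecule microarray slides; score combines spot fluorescence intensity with signal-to-noise across triplicate slides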
# [10] = E. coli DRC41 culture turbidity changes, primary screen, E. coli filamentation inducer project, strain DRC41, OD650, 48 h (AID 1152);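 further: E. coli MC1000 strain DRC41 lacking acrAB efflux pump and sulA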; conditions: E. coli DRC41 (acrAB sulA), higher = more signal, called active from +8 up or from −8 down
# [11] = small-molecule binders of probe aLefty1, primary screen, biochemical, small-molecule microarray, 635/667 nm fluorescence (AID 1153); conditions: higher = more signal;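 further: score merges spot fluorescence with signal-to-noise ratio from the scanned slide images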
# [12] = PSAC antagonists in infected red cells, primary screen, cell-based, P. falciparum Indochina, OD700, 1 h (AID 1154); conditions: P. falciparum Indochina infected RBC osmotic lysis, higher = more signal, called active from +8 up or from −8 down
# [13] = PSAC antagonists in infected red cells, primary screen, cell-based, P. falciparum Indochina, OD700, 2 h (AID 1155);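 further: lysis reports solute entry through the parasite surface anion channel PSAC; channel blockers reduce lysis of infected cells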; conditions: P. falciparum Indochina infected erythrocytes, osmotic lysis OD700; higher = more signal, called active from +8 up or from −8 down
# [14] = osmotic lysis modulators in infected erythrocytes, primary screen, PSAC antagonist project, cell-based, P. falciparum Indochina, OD700, 3 h (AID 1156); conditions: higher = more signal, called active from +8 up or from −8 down
# [15] = PSAC antagonists in infected red cells, primary screen, cell-based, P. falciparum Indochina, OD700, 18 h (AID 1157); conditions: P. falciparum Indochina infected erythrocytes, osmotic lysis OD700, 18 h; higher = more signal, called active from +8 up or from −8 down
# [16] = modulators of S6 phosphorylation in cells, primary screen, cell-based, A549, cytoblot, luminescence, serum-stimulated (AID 1158); conditions: A549 phospho-S6 cytoblot, 5 h, higher = more signal;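 further: serum-stimulated A549 lung adenocarcinoma cells; signal is phosphorylated S6 detected by cytoblot immunostaining with HRP secondary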
# [17] = biological target: NADPH oxidase 2 (Homo sapiens) (UniProt P04839); test: NOX2-dependent H2O2 signal modulators, primary screen, NOX inhibitor project, cell-based, HEK293-NOX2, PMA-stimulated, Amplex Red fluorescence (AID 1159); conditions: 45 min, higher = more signal, called active from +8 up or from −8 down; further: test concentration not given here
# Chain of NADPH oxidase 2 (Homo sapiens) (P04839 whole entry, looked up): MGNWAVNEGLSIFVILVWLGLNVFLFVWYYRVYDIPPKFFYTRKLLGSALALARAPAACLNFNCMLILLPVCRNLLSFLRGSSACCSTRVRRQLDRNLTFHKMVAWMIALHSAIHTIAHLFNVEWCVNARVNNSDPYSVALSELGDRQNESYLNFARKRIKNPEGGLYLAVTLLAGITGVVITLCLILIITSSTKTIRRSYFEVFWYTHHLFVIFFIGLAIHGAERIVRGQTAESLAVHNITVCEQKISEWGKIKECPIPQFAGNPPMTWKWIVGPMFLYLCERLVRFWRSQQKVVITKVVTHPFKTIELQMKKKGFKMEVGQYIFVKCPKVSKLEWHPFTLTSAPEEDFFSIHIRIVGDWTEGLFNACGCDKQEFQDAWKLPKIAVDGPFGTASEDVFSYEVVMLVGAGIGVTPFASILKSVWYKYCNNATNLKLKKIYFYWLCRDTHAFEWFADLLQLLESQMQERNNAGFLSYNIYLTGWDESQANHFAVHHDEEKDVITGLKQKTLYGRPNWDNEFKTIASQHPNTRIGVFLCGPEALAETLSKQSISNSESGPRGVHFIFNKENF
# [18] = biological target: NADPH oxidase 4 (Homo sapiens) (UniProt Q9NPH5); test: NOX4-dependent H2O2 signal modulators, primary screen, NOX inhibitor project, cell-based, HEK293-NOX4, tetracycline-induced, Amplex Red fluorescence (AID 1160); conditions: 45 min, higher = more signal, called active from +8 up or from −8 down
# Chain of NADPH oxidase 4 (Homo sapiens) (Q9NPH5 whole entry, looked up): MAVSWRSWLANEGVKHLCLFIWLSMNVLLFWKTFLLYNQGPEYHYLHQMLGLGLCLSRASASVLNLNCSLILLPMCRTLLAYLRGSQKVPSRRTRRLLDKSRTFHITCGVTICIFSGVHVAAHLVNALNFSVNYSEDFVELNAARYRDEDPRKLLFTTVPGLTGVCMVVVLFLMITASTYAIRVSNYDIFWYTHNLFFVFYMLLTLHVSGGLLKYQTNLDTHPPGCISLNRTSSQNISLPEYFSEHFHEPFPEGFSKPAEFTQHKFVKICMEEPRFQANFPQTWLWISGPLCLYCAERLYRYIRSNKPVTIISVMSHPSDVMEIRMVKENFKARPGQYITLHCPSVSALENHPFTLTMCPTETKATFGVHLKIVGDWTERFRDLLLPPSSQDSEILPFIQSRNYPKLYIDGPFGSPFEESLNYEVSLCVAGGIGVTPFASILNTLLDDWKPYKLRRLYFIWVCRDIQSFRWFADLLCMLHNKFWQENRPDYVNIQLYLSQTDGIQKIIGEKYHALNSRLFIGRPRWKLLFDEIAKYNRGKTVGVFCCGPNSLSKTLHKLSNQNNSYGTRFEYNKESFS
# [19] = biological target: NADPH oxidase 5 (Homo sapiens) (UniProt Q96PH1); test: NOX5-dependent H2O2 signal modulators, primary screen, NOX inhibitor project, cell-based, HEK293-NOX5, Amplex Red fluorescence (AID 1161); conditions: HEK293-NOX5, ionomycin, 45 min, higher = more signal
# Chain of NADPH oxidase 5 (Homo sapiens) (Q96PH1 whole entry, looked up): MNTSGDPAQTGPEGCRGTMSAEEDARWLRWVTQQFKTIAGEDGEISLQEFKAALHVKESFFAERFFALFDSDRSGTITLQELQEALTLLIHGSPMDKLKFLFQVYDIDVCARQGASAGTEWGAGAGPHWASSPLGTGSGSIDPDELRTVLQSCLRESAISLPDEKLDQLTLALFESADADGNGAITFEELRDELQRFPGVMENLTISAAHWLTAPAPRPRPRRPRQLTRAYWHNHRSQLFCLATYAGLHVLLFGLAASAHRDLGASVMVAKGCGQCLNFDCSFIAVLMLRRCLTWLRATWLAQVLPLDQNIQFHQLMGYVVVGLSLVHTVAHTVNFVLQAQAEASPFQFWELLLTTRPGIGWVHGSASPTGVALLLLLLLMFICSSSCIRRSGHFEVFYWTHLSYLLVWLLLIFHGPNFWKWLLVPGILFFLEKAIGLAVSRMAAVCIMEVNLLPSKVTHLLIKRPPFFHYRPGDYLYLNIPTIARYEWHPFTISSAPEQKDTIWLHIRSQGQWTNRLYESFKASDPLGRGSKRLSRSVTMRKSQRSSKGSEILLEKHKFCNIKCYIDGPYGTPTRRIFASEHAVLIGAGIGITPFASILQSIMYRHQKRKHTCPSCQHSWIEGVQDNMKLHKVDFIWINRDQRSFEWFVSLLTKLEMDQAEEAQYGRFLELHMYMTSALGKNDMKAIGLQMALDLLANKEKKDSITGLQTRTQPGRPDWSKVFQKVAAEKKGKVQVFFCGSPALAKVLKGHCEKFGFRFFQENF
SMILES,composite z-score [1],z-score [2],z-score [3],z-score [4],composite z-score [5],composite z-score [6],composite z-score [7],composite z-score [8],composite z-score [9],z-score [10],composite z-score [11],z-score [12],z-score [13],z-score [14],z-score [15],z-score [16],z-score [17],z-score [18],z-score [19]
CN(C)CCCC[C@@H]1NC(=O)[C@@H]2C[C@H](C(=O)O)[C@H](c3ccc(O)cc3)N2C1=O,0.471,-3.87 (inactive),0.415 (inactive),-0.183 (inactive),0.0842,0.174,0.939,0.395,1.92,2.66 (inactive),0.616,0.847 (inactive),-1.57 (inactive),-3.19 (inactive),-1.98 (inactive),1.03,-2.71 (inactive),-3.88 (inactive),-2.48
Cc1ccc(S[C@]2(C(=O)O)CC(=O)N(Cc3ccccc3)[C@@H]2c2ccc(CO)cc2)cc1,0.0167,-1.22 (inactive),-0.412 (inactive),-0.84 (inactive),-0.185,-0.154,0.0253,0.12,0.0306,2.89 (inactive),0.0215,2.85 (inactive),-0.263 (inactive),1.09 (inactive),-0.707 (inactive),0.462,-0.198 (inactive),-0.197 (inactive),1.6
CCN1C(C)=C(C(=O)OC)[C@@H](c2ccccc2)N2C(=O)[C@](O)(C(=O)OC)[C@@H](c3ccccc3)C(C(C)=O)=C12,0.223,-5.29 (inactive),0.106 (inactive),-1.04 (inactive),-0.0371,-0.177,0.142,0.355,1.75,-0.461 (inactive),-0.0111,2.31 (inactive),0.414 (inactive),0.291 (inactive),0.0714 (inactive),3.95,-0.211 (inactive),-0.585 (inactive),1.35
O=C(O)[C@@H]1Cc2c([nH]c3ccccc23)[C@@H](c2ccccc2)N1,0.019,-0.691 (inactive),0.109 (inactive),-1.69 (inactive),0.29,-0.164,0.589,0.409,0.371,0.327 (inactive),-0.202,0.864 (inactive),0.71 (inactive),1.46 (inactive),0.152 (inactive),-0.344,1.04 (inactive),-0.429 (inactive),-0.614
COc1cccc([C@@H]2[C@@H](C)CC[C@H]3C(=O)N4[C@H](c5cccc(OC)c5)[C@@H](C)CC[C@H]4C(=O)N23)c1,0.0508,-1.88 (inactive),1.38 (inactive),-1.18 (inactive),0.258,0.054,0.504,0.824,0.944,-0.0799 (inactive),-0.234,-0.0074 (inactive),-0.69 (inactive),-1.21 (inactive),-0.987 (inactive),3.15,0.181 (inactive),0.349 (inactive),0.796
COc1cc2c(cc1OC)CN(C(=O)[C@@H]1[C@H]3C(=O)O[C@H](c4ccccc4)[C@H](c4ccccc4)N3[C@H](c3ccccc3OCCO)[C@@]13C(=O)Nc1ccccc13)CC2,0.406,-2.96 (inactive),0.769 (inactive),-1.31 (inactive),0.0797,0.387,0.497,0.701,0.554,1.47 (inactive),0.551,8.6 (active),3.56 (inactive),-0.0442 (inactive),2.22 (inactive),0.206,1.67 (inactive),1.02 (inactive),0.901
C=CC[C@@]1(C(=O)N2CCOCC2)N=C(c2ccc(OCCCO)cc2)O[C@@H]1c1ccccc1,-0.0454,-1.33 (inactive),0.437 (inactive),-0.354 (inactive),-0.0392,-0.151,0.0827,1.2,-0.571,1.24 (inactive),-0.269,20.8 (active),4.03 (inactive),2.25 (inactive),1.11 (inactive),-0.115,-1.04 (inactive),0.471 (inactive),-1
Cc1ccc(N2C(=O)c3ccccc3[C@](C)(C(=O)O)[C@@H]2c2ccc(CO)cc2)nc1,-0.56,-0.718 (inactive),-0.852 (inactive),-0.942 (inactive),-0.519,-0.267,1.11,-0.144,-0.751,1.47 (inactive),-0.147,0.703 (inactive),-0.228 (inactive),-0.0241 (inactive),-0.211 (inactive),0.283,0.775 (inactive),-0.975 (inactive),-0.457
C=CCN1C(=O)[C@@]2(O[C@@H](CCn3cc([C@H](O)c4ccccc4)nn3)[C@H]([Si](C)(C)c3ccc(OC)cc3)[C@H]2C)c2cc(N3CCOC3=O)ccc21,-0.0882,-6.15 (inactive),8.19 (active),-1.73 (inactive),-0.349,-0.157,0.0712,0.557,0.185,1.77 (inactive),-0.139,6.55 (inactive),0.569 (inactive),-0.0434 (inactive),-0.233 (inactive),1.67,-0.379 (inactive),1.18 (inactive),-1.67
